According to PubChem BioAssay AID488832 (National Center for Advancing Translational Sciences (NCATS), 2010):
Inconclusive results are not listed. Active and inactive are the calls of the source. Calls come from the whole dose curve; as a rule, active = well fitted activation curve with a large enough effect; inconclusive = small, poorly fitted or top-dose-only effect; inactive = no such curve, though single readings can be large or run the other way.

Assay: Confirmation Concentration-Response Assay for Enhancers of SMN2 Splice Variant Expression for Further Probe SAR
Conditions: HEK293 SMN2 exon7-luciferase splicing reporter, luminescence, 30-36 h; series mostly up to 46.1 µM; activity, positive = activation: at the top concentration
Source text: NIH Chemical Genomics Center [NCGC] NIH Molecular Libraries Probe Production centers Network [MLPCN] MLPCN Grant: R03 MH084179-01 Assay Submitter (PI): Elliot Androphy NCGC Assay Overview: Spinal muscular atrophy (SMA) is caused by insufficient levels of the survival motor neuron protein SMN. The SMN locus on chromosome 5q13 contains two inverted copies of SMN called SMN1 and SMN2 which are 99% identical at the amino acid level. SMN1 is a fully functional protein and SMN2 skips exon 7 90% of the time. Skipping of exon 7 produces non-functional protein product. 10% of the SMN2 protein includes exon 7 and is fully functional. In the SMA disease state, mutations in the SMN1 locus are the cause of the disease state. Because only 10% of SMN2 is of the fully functional form, it is not sufficient to overcome the deficiency produced by the loss of the SMN1 product. A therapy that either increase the amount of SMN2 product made or to increase the inclusion of exon 7 has been proposed for the treatment of SMA. We have designed an assay to identify small molecules that can increase the amount of functional SMN2 product by appending a luciferase reporter gene after the native SMN2 gene, such that inclusion of exon 7 in the expressed product places the luciferase sequence in frame, thus generating functional luciferase enzyme.
NCGC Assay Protocol Summary: This screen utilizes a luciferase reporter gene assay, combining the promoter with the major portion of the native SMN2 cDNA (exons 1 -7, intron 8 , exon 8 fused to luciferase) stably expressed in HEK293 cells. Compounds that increase luciferase signal presumably enhance expression of the functional SMN2 splice variant. Passaging media contained DMEM w/ glutamax (+phenol red) 10% FCS, 1x pen/strep, 200 ug/ml hygro, 1x sodium pyruvate. Assay media contained DMEM w/ glutamax (-phenol red) 10% FCS, 1x pen strep, 1x pyruvate Sequence, Parameter, Value, Description (1) Cells, 5 uL, 2000 cells/well, 1536 TC treated White solid bottom plate (2) Time, 10-12 hours, 37C 5% CO2 (3) Compound, 23 nl, MLSMR Library (4) Control Compound, 23 nL, Sodium butyrate st 4.5mM (final) conc (5) Time, 30-36 hours, 37C 5% CO2 (6) Reagent, 3 ul, One Glo (TM) from Promega (7) Time, 5-15 minutes, Room temp (8) Detector, Viewlux: luminescent read, 60 second integration, high speed 2x binning Keywords: Spinal muscular atrophy, SMA, SMN2, high throughput screening, MLSMR, MLPCN, NIH Roadmap, qHTS and NCGC

Row | Structure (SMILES) | activity, positive = activation | Potency
1 | O=C(NCCCc1ccccc1)C1CCN(c2nc(-c3ccc(Br)cc3)cs2)CC1 | -47.8% (inactive) | –
2 | NC(=O)C1CCN(c2ncc(-c3cccc(N4CCCC4)c3)s2)CC1 | – | 345 nM (active)
3 | NC(=O)C1CCN(c2nc(-c3cccc4ccccc34)cs2)CC1 | -9.52% (inactive) | –
4 | NC(=O)C1CCN(c2ncc(Br)cn2)CC1 | 4.35% (inactive) | –
5 | NC(=O)C1CCN(c2ncc(-c3ccc4c(c3)OC(F)(F)O4)s2)CC1 | – | 194 nM (active)
